# Compound activity from PubChem BioAssay.
# KB-3-1 cytotox: KB-3-1 parental cell cytotoxicity; KB-3-1 viability, CellTiter-Glo ATP luminescence, 72 h; Potency, µM (titrated, usually from 46.1 µM), usual class: cytotoxic; 1.4% of 400,000 active; also: nearly all actives have a fitted effect of over 60% in size
#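 Cytotoxicity in the drug-sensitive parental line KB-3-1 was scored as loss of CellTiter-Glo luminescence following 72 h incubation with compound. Values come from curve fitting of normalized concentration-response data.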
# HT1080 IDH1KD tx: HT-1080 IDH1 knockdown cell toxicity (counter line). HT-1080 IDH1 knockdown viability, ATP luminescence, 48 h. Potency, µM (doses to about 46.1 µM), for the others: at the top dose activity, negative = toxicity, hits mostly cytotoxic. 2% of 360,000 active;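 also: 0% = DMSO wells and -100% = cell-free medium wells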
#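 Luminescent ATP read-out (CellTiter-Glo, 10 min at room temperature) after 48 h compound exposure at 37 °C gave viability of IDH1-knockdown HT-1080 cells. Activity was normalised to DMSO and cell-free wells, then fitted as concentration-response curves.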
# DT40 TDP1 CPT: DT40-hTDP1 cell growth loss with CPT. 12% of 420,000 active. Potency, µM (series often up to 46.2 µM), inactives show at the top dose activity change, negative = growth inhibition, usual class: inhibitors. chicken DT40 Tdp1-/-;hTDP1 cells + 20 nM CPT, ATP luminescence, 48 h. AID 686979; also: nearly all actives have a fitted effect of over 55% in size
#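 Chicken DT40 Tdp1-/- cells stably complemented with human TDP1 were seeded at 400 cells/well in medium containing 20 nM camptothecin, exposed to pin-transferred compounds, and grown at 37 °C for at least 48 hr. Viability was read as ATP luminescence.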
# KB-V1 MDR tox: KB-V1 MDR subline cytotoxicity | 3.4% of 400,000 active | Potency, µM (highest dose often 46.1 µM), actives largely listed as cytotoxic | KB-V1 MDR cells viability, CellTiter-Glo, 72 h; also: nearly all actives have a fitted effect of over 60% in size
#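 Readout: CellTiter-Glo luminescence, 10 min after addition. Cells: KB-V1 MDR subline, 72 h at 37 degrees C with compound. Analysis: corrected, normalized data fitted to concentration-effect curves.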
# TDP1 cell noCPT: qHTS for Inhibitors of human tyrosyl-DNA phosphodiesterase 1 (TDP1): qHTS in cells in absence of CPT; DT40 Tdp1-/- hTDP1 cells, no CPT, ATP luminescence, 48 h; Potency, µM (titrated, usually from 46.2 µM), inactives show at the highest dose activity change, negative = growth inhibition, usual class: inhibitors; 15% of 420,000 active; also: nearly all actives have a fitted effect of over 55% in size
#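 Cells were dispensed at 400 per well, compounds added by pin tool, plates incubated ≥48 hr at 37 °C, then CellTiter-Glo added for 30 min at room temperature before luminescence reading. Line: DT40 Tdp1-/- complemented with hTDP1; camptothecin omitted.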
# HT1080-NT tox: kills 2HG-producing HT-1080-NT fibrosarcoma cells; HT-1080-NT fibrosarcoma viability, CellTiter-Glo ATP luminescence, 48 h; Potency, µM (doses to about 46.1 µM), for inactives: at the highest dose activity, negative = less viability, hits mostly cytotoxic; 1.6% of 360,000 active; AID 686970;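 also: NT is the 2HG producing partner of a matched IDH1 knockdown line; 0% = DMSO-treated cells and -100% = media-only wells without cells; nearly all actives have a fitted effect of over 55% in size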
#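 Luminescent CellTiter-Glo readout after 48 hours of compound exposure at 37 degrees C defined viability of HT-1080-NT cells. Activity was normalized to DMSO wells and cell-free media wells; concentration-response curves were fitted and assigned curve classes.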
# Active calls of the source: *; i = inactive; ? = inconclusive; · = no result given; ! = not active in a repeat; [ ] = dose if it differs, or a comment. This is a sample that favours compounds with a hit; in the whole collection about 19% have one here. Calls follow the shape of the dose curve; as a rule, active = well fitted curve in the direction sought with a large enough effect; inconclusive = small, poorly fitted or top-dose-only effect, or another doubt; inactive = no such curve, though single readings can be large; an effect the other way counts as inactive or inconclusive. Unless noted, % is scaled to controls: 0 for no effect and ±100 for the full control effect; potency is read from the fitted curve at half-maximal effect.
SMILES,KB-3-1 cytotox,HT1080 IDH1KD tx,DT40 TDP1 CPT,KB-V1 MDR tox,TDP1 cell noCPT,HT1080-NT tox
Cc1cc2ccccn2c1C(=O)c1ccc(Cl)cc1,i,-21%,-28%,i,-24%,-26%
CNc1snc(C)c1C(=O)OCC(=O)c1ccc(Cl)cc1,i,?,13µM*,i,9.2µM*,-20%
CCCc1cc(=O)n2nc(N3CCC(C(=O)N4CCN(c5cccc(OC)c5)CC4)CC3)sc2n1,i,-12%,12µM*,i,5.8µM*,-1%
COc1ccc(F)c(CN2CCN(CCc3ccccc3)C(CCO)C2)c1 (stereo not given),i,-10%,-13%,?,-14%,-5%
Cc1cc(SCC(=O)N2CCC(c3noc4ccc(F)cc34)CC2)nc2ccccc12,i,1%,23µM*,?,?,0%[9.24 µM]
Nc1ccc2c(c1)C(=O)c1ccc(Br)cc1-2,i,2%,-7%,i,9%,6%
COC(=O)C[C@H]1C[C@H]2c3cc(NC(=O)Nc4ccc(C(F)(F)F)cc4)ccc3O[C@H]2[C@@H](CO)O1,i,-8%,?,i,26µM*,-9%
C[C@H]1CCC(=O)N([C@H](COc2ccccc2)Cc2ccccc2)CC1,?,-14%,18µM*,i,16µM*,-5%
COc1cc(NC(=O)c2cccc3c2C(=O)N(Cc2cccnc2)C3)cc(OC)c1OC,i,4%,?,?,?,0%
CCCCCc1cc(=O)oc2c(C(CCN3CCN(c4ccccc4)CC3)c3ccc4c(c3)OCO4)c(OC)cc(OC)c12 (stereo not given),i,-1%,26µM*,i,16µM*,-1%
CCOc1ccc(C(=O)NNC2CC(=O)N(Cc3ccc(Cl)cc3)C2=O)cc1OC (stereo not given),i,12%,6%,i,-14%,6%
O=C(CCNS(=O)(=O)c1ccc(Cl)cc1)N1CCN(Cc2ccccc2)CC1,i,5%,-24%,?,-17%,0%
CCOC(=O)C1=NN(c2cccc(C)c2)C2(S1)SC(C(C)=O)=C(C)N2c1ccccc1 (stereo not given),i,-8%,1%,i,23%,0%
Cc1ccccc1CN1CCCC(C(=O)Nc2ccc(-c3ccn[nH]3)cc2)C1 (stereo not given),?,?,16µM*,12µM*,?,-10%
O=C(CSc1nc2c([nH]c3ccccc32)c(=O)n1-c1ccccc1)N1CCCCC1,·,·,0%,·,-4%,·
COc1ccc(NC(=O)c2cc3c(COC(C)=O)cnc(C)c3oc2=Nc2cccc(C(=O)O)c2)c(OC)c1,i,9%,-23%,i,26µM*,9%
CC(=O)NC(=O)c1ccc(-c2ccc(Cl)cc2)o1,?,20%,-12%,8.2µM*,-18%,24%
CCc1ccc(C(=O)NC(=S)Nc2ccc3c(c2)OCCO3)cc1,i,-4%,?,i,?,-25%
COc1ccc(NC(=O)c2cc(S(=O)(=O)N3CCCCC3)ccc2C)cc1S(=O)(=O)N1CCOCC1,i,2%,-3%,i,-17%,-10%
C=C1C=C(C(F)F)n2ncc(C(=O)N3CCN(c4ccccc4)CC3)c2N1,?,·,11µM*,?,?,·
Cc1ccc2nc(-c3ccc(SCC(=O)N4CCc5ccccc54)nc3)[nH]c2c1,?,0%,?,4.1µM*,13µM*,3%
CC(C)(C)OC(=O)NCc1ccc(CNC(=O)c2nc[nH]c2C(=O)N2CCc3ccccc3C2)cc1,i,4%,?,i,18µM*,5%
CCC(=O)c1ccc(OCC(=O)c2ccc3c(c2)NC(=O)CO3)cc1,i,14%,-15%,i,-21%,1%
COc1ccc(-c2csc(C(C)(O)c3cccc(F)c3)n2)cn1 (stereo not given),i,?,23µM*,i,23µM*,-28%
CN(C)c1oc(/C=C/c2ccccc2)nc1C#N,i,-1%,-21%,?,-24%,-3%
